# Publication PMC5540273 (PLoS ONE, 2017)
# Test system: TGFBR2
# Conditions: concentration: 1 μM,replicates: in singlicate; n = 1
# 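Note: KINOMEscan kinase panel screen.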
row,Structure (SMILES),%Inh [%]
1,CN(c1cccc(CNc2nc(Nc3ccc4c(c3)CC(=O)N4)ncc2C(F)(F)F)c1)S(C)(=O)=O,0
2,CC(=O)Nc1ccc(-c2cc3ncnc(SCC(=O)O)c3s2)cc1,46
3,COc1cccc(OC)c1C(=O)Nc1cccc(-c2nn3ccccc3c2-c2ccnc(Nc3cccc(F)c3)n2)c1 [GSK361065],17
4,CC(C(=O)NC1CCN(c2ccnc(Nc3ccc(F)cc3)n2)C1)c1ccc(Cl)cc1 (centres unmarked) [GSK1379713],0
5,Cc1ccc(CC(=O)N2CCc3cc(-c4cn(C)c5ncnc(N)c45)ccc32)cc1 [GSK2634758],0
6,Cl.Nc1n[nH]c2cc(-c3ccccn3)ccc12 [GSK2189892],0
7,Cl.c1ccc(Oc2ccc(Nc3ccnc4cc(-c5ccc(CN6CCNCC6)o5)ccc34)cc2)nc1 [GW567142],0
8,c1ccc(Oc2ccc(Nc3ccnc4ccc(-c5ccccn5)cc34)cc2)cc1 [GW407034],0
9,COc1cccc(C2=C(Nc3cccc(Cl)c3)C(=O)NC2=O)c1 [SB-341556],0
10,C[C@@H](Oc1cc(-n2cnc3cc(-c4cnn(C)c4)ccc32)sc1C(N)=O)c1ccccc1Cl [GSK580432],0
11,O=C(Nc1n[nH]c2cc(-c3ccco3)ccc12)C1CC1 [SB-737447],0
12,COc1cc2nccc(Nc3ccc(Oc4ccccc4)cc3)c2cc1OC.Cl [GI261656],0
13,CN(c1ccccc1CNc1nc(Nc2ccc3c(c2)CC(=O)N3)ncc1C(F)(F)F)S(C)(=O)=O,16
14,N#Cc1cccc(C(=O)NC2CCN(c3ccnc(Nc4ccc(F)cc4)n3)C2)c1 (centres unmarked) [GSK1379708],0
15,COc1cccc(CNC(=O)NC2CCN(c3ccnc(Nc4cc(OC)c(OC)c(OC)c4)n3)C2)c1 (centres unmarked) [GSK1379765],0
16,Cc1ccc2c(-c3ccnc(Nc4ccc(C(F)(F)F)cc4)n3)cnn2n1 [GW819776],60
17,O=C(Nc1ccc(Oc2ccc3nc(NC(=O)C4CC4)cn3n2)c(F)c1)c1cccn(-c2ccccc2)c1=O,9
18,CS(=O)(=O)Nc1ccc(-c2ccnc3[nH]ccc23)cc1 [GSK993273],0
19,CNC(=O)c1ccccc1Nc1nc(Nc2cccc(CS(C)(=O)=O)c2)ncc1C.O=CO [GSK1520489],37

row,Structure (SMILES),%Inh [%]
1,O=C(Nc1cccc(C(F)(F)F)c1)c1cccc(Oc2ccc3nccn3n2)c1,0
2,COC(=O)Nc1nc2cc(Oc3ccc(NC(=O)Nc4cc(C(F)(F)F)ccc4Cl)cc3)ccc2[nH]1.Cl [GW697465],6
3,CC(C)c1nc(-c2cccc(NS(=O)(=O)c3ccccc3)c2)c(-c2ccnc(Nc3ccc4c(c3)CN(C)CC4)n2)s1 [GSK1649598],94.8
4,CC(=O)Nc1nc2cnc(Nc3cc(NC(=O)c4cccc(CC(C)(C)C#N)c4)ccc3C)nc2s1,0
5,CCn1c(-c2nonc2N)nc2cncc(CNC3CCNCC3)c21.Cl [SB-747651],0
6,CC(C)S(=O)(=O)N1CCN(Cc2ccc3c(c2)nc(NC(=O)c2ccsc2)n3C[C@H](O)c2ccccc2)CC1 [GW635815],0
7,COc1cc2ncn(-c3cc(OCC4CCCCC4)c(C(N)=O)s3)c2cc1OC [GSK204559],0
8,NC(=O)c1ccc(-c2cc3ncnc(SCC(=O)O)c3s2)cc1,40
9,COc1ccc(Nc2nccc(N3CCC(NC(=O)c4cccc(C#N)c4)C3)n2)cc1 (centres unmarked) [GSK1379730],0
10,CCOC(=O)N1CCC(n2cnc(-c3ccc(F)cc3)c2-c2ccnc(N)n2)CC1 [SB-219952],10
11,CCN1CCN(CCCC(=O)Nc2n[nH]c3nc(-c4ccc(O)cc4)c(Br)cc23)CC1 [SB-731579],0
12,CC(=O)c1c(-c2ccncc2)[nH]c(-c2ccncc2)c1C [GW493036],25
13,O=c1[nH]cc(-c2ccc(O)cc2)c2sc(-c3ccncc3)cc12 [GSK1033723],0
14,C[C@@H]1CCN(C(=O)N2CCCC2)C[C@@H]1N(C)c1ncnc2[nH]ccc12,0
15,CCn1c(-c2nonc2N)nc2cncc(Br)c21 [SB-738004],0
16,Cc1n[nH]c2cc(Nc3ccnc(Nc4cccc(CN5CCOCC5)c4)n3)ccc12 [GW682569],84
17,O=C(NOCC1CC1)c1cc(Br)c(F)c(F)c1Nc1ccc(I)cc1Cl,0
18,Cn1cc(-c2cccc3c(N)c(C(N)=O)nnc23)cn1,16

# Test system: TIE1
# Conditions: concentration: 1 μM,replicates: in singlicate; n = 1
row,Structure (SMILES),%Inh [%]
1,CN(c1cccc(CNc2nc(Nc3ccc4c(c3)CC(=O)N4)ncc2C(F)(F)F)c1)S(C)(=O)=O,75
2,CC(=O)Nc1ccc(-c2cc3ncnc(SCC(=O)O)c3s2)cc1,17
3,COc1cccc(OC)c1C(=O)Nc1cccc(-c2nn3ccccc3c2-c2ccnc(Nc3cccc(F)c3)n2)c1 [GSK361065],19
4,CC(C(=O)NC1CCN(c2ccnc(Nc3ccc(F)cc3)n2)C1)c1ccc(Cl)cc1 (centres unmarked) [GSK1379713],12
5,Cc1ccc(CC(=O)N2CCc3cc(-c4cn(C)c5ncnc(N)c45)ccc32)cc1 [GSK2634758],89
6,Cl.Nc1n[nH]c2cc(-c3ccccn3)ccc12 [GSK2189892],0
7,Cl.c1ccc(Oc2ccc(Nc3ccnc4cc(-c5ccc(CN6CCNCC6)o5)ccc34)cc2)nc1 [GW567142],0
8,c1ccc(Oc2ccc(Nc3ccnc4ccc(-c5ccccn5)cc34)cc2)cc1 [GW407034],2
9,COc1cccc(C2=C(Nc3cccc(Cl)c3)C(=O)NC2=O)c1 [SB-341556],4
10,C[C@@H](Oc1cc(-n2cnc3cc(-c4cnn(C)c4)ccc32)sc1C(N)=O)c1ccccc1Cl [GSK580432],94.2
11,O=C(Nc1n[nH]c2cc(-c3ccco3)ccc12)C1CC1 [SB-737447],17
12,COc1cc2nccc(Nc3ccc(Oc4ccccc4)cc3)c2cc1OC.Cl [GI261656],0
13,CN(c1ccccc1CNc1nc(Nc2ccc3c(c2)CC(=O)N3)ncc1C(F)(F)F)S(C)(=O)=O,90.6
14,N#Cc1cccc(C(=O)NC2CCN(c3ccnc(Nc4ccc(F)cc4)n3)C2)c1 (centres unmarked) [GSK1379708],3
15,COc1cccc(CNC(=O)NC2CCN(c3ccnc(Nc4cc(OC)c(OC)c(OC)c4)n3)C2)c1 (centres unmarked) [GSK1379765],100
16,Cc1ccc2c(-c3ccnc(Nc4ccc(C(F)(F)F)cc4)n3)cnn2n1 [GW819776],0
17,O=C(Nc1ccc(Oc2ccc3nc(NC(=O)C4CC4)cn3n2)c(F)c1)c1cccn(-c2ccccc2)c1=O,92.2
18,CS(=O)(=O)Nc1ccc(-c2ccnc3[nH]ccc23)cc1 [GSK993273],28
19,CNC(=O)c1ccccc1Nc1nc(Nc2cccc(CS(C)(=O)=O)c2)ncc1C.O=CO [GSK1520489],95

row,Structure (SMILES),%Inh [%]
1,O=C(Nc1cccc(C(F)(F)F)c1)c1cccc(Oc2ccc3nccn3n2)c1,39
2,COC(=O)Nc1nc2cc(Oc3ccc(NC(=O)Nc4cc(C(F)(F)F)ccc4Cl)cc3)ccc2[nH]1.Cl [GW697465],91.5
3,CC(C)c1nc(-c2cccc(NS(=O)(=O)c3ccccc3)c2)c(-c2ccnc(Nc3ccc4c(c3)CN(C)CC4)n2)s1 [GSK1649598],91.5
4,CC(=O)Nc1nc2cnc(Nc3cc(NC(=O)c4cccc(CC(C)(C)C#N)c4)ccc3C)nc2s1,20
5,CCn1c(-c2nonc2N)nc2cncc(CNC3CCNCC3)c21.Cl [SB-747651],5
6,CC(C)S(=O)(=O)N1CCN(Cc2ccc3c(c2)nc(NC(=O)c2ccsc2)n3C[C@H](O)c2ccccc2)CC1 [GW635815],28
7,COc1cc2ncn(-c3cc(OCC4CCCCC4)c(C(N)=O)s3)c2cc1OC [GSK204559],19
8,NC(=O)c1ccc(-c2cc3ncnc(SCC(=O)O)c3s2)cc1,0
9,COc1ccc(Nc2nccc(N3CCC(NC(=O)c4cccc(C#N)c4)C3)n2)cc1 (centres unmarked) [GSK1379730],16
10,CCOC(=O)N1CCC(n2cnc(-c3ccc(F)cc3)c2-c2ccnc(N)n2)CC1 [SB-219952],12
11,CCN1CCN(CCCC(=O)Nc2n[nH]c3nc(-c4ccc(O)cc4)c(Br)cc23)CC1 [SB-731579],19
12,CC(=O)c1c(-c2ccncc2)[nH]c(-c2ccncc2)c1C [GW493036],0
13,O=c1[nH]cc(-c2ccc(O)cc2)c2sc(-c3ccncc3)cc12 [GSK1033723],0
14,C[C@@H]1CCN(C(=O)N2CCCC2)C[C@@H]1N(C)c1ncnc2[nH]ccc12,22
15,CCn1c(-c2nonc2N)nc2cncc(Br)c21 [SB-738004],0
16,Cc1n[nH]c2cc(Nc3ccnc(Nc4cccc(CN5CCOCC5)c4)n3)ccc12 [GW682569],45
17,O=C(NOCC1CC1)c1cc(Br)c(F)c(F)c1Nc1ccc(I)cc1Cl,0
18,Cn1cc(-c2cccc3c(N)c(C(N)=O)nnc23)cn1,6
